Inconclusive results are not listed. Calls of active or inactive are those of the source. The call rests on the fitted dose curve; in most records, active means well fitted curve in the direction sought with a large enough effect; inconclusive means small, poorly fitted or top-dose-only effect, or another doubt; inactive means no such curve, though single readings can be large; an effect the other way counts as inactive or inconclusive.
Tests used:
[1] = Validation qHTS assay for inhibitors of Activation Induced Cytidine Deaminase (AID): UDG Counterscreen signal (AID 1347427); further: 0% is about no effect
How it was run: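 Fluorescence at 560 nm excitation, 665 nm emission reports UDG signal after 250 mM NaOH (2x) addition and 30 min. Enzymes (AID 1 uM, UDG 2 U/mL, at 4/3x) preincubated 10 min with compound, then 4 h with 4x 250 nM DJC20/DJC23 substrate at room temperature.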

[2] = target: Single-stranded DNA cytosine deaminase (Homo sapiens) (UniProt Q9GZX7); assay: Validation qHTS assay for inhibitors of Activation Induced Cytidine Deaminase (AID): AID signal (AID 1347429); further: on the % scale 0 is the no-effect control and ±100 the full control effect
Single-stranded DNA cytosine deaminase (Homo sapiens), sequence (Q9GZX7 whole entry, looked up): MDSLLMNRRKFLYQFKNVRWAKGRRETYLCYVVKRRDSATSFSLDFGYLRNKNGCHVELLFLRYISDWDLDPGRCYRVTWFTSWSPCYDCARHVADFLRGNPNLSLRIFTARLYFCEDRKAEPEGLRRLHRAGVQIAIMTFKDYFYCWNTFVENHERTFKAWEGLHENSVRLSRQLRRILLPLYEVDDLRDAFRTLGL
How it was run: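 Compounds (final up to 114 uM) preincubated with AID plus UDG; 250 nM DJC20/DJC23 substrate mix (4x stock) added, 4 hr at room temperature, then NaOH, 30 min. Read 1 fluorescence at 540 nm excitation, 590 nm emission.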

[3] = Primary qHTS for inhibitors of La Crosse Virus (LACV) - induced cell death in SH-SY5Y cells (AID 1508616);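 further: top concentration of the series differs between compounds; 0% = infected DMSO wells and 100% = uninfected DMSO wells; higher means more rescue of cells from virus-induced death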
How it was run: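 Rescue of virus-induced death was read as ATPLite luminescence after 6 days at 37C, scaled between DMSO wells with LACV and without virus. Cells were SH-SY5Y, 6000/well, infected at 0.01 MOI after compound addition.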

[4] = target: Calcium and integrin-binding protein 1 (Homo sapiens) (UniProt Q99828); assay: Validation qHTS for Identification of Calcium Integrin Binding protein 1 (CIB1) Competitor (AID 1508618); further: on the % scale 0 is the no-effect control and ±100 the full control effect
Calcium and integrin-binding protein 1 (Homo sapiens), sequence (Q99828 whole entry, looked up): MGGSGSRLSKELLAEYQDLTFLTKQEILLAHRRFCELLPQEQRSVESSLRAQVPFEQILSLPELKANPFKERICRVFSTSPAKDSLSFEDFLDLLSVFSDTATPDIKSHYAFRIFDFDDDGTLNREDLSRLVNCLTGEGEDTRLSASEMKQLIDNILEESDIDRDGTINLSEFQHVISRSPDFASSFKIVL
How it was run: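 CIB1-GST (1 uM final) incubated 15 min at room temperature with compounds (up to 114 uM), then FITC-labelled alphaIIb peptide (100 nM) added. FP read (Ex 480/Em 540) after 15 min, pH 7.4 buffer containing 5 mM CaCl2.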

[5] = target: Calcium and integrin-binding protein 1 (Homo sapiens) (UniProt Q99828); assay: Primary qHTS for Identification of Calcium Integrin Binding Protein 1 (CIB1) Competitor (AID 1508620);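 further: GST tagged CIB1 binding a fluorescein labelled alphaIIb integrin peptide tracer; top concentration of the series differs between compounds; on the % scale 0 is the no-effect control and ±100 the full control effect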
How it was run: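 Fluorescence polarization competition: GST-tagged CIB1 (1 uM final) preincubated with compound 15 min at room temperature, then FITC-labelled alphaIIb peptide (100 nM final) added. After 15 min at room temperature, polarization read at Ex 480/Em 540.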

[6] = Primary qHTS for small molecule stabilizers of the endoplasmic reticulum resident proteome: Secreted ER Calcium Modulated Protein (SERCaMP) assay (AID 1508630); further: on the % scale 0 is the no-effect control and ±100 the full control effect
How it was run: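 The SH-SY5Y reporter protocol was run at 3 concentrations up to 38.3 uM (primary) or 11 concentrations (follow-up): 16 h compound, 100 nM thapsigargin for 4 h, then extracellular luciferase luminescence.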

[7] = Counterscreen qHTS for small molecule stabilizers of the endoplasmic reticulum resident proteome: GLuc-NoTag assay (AID 1508627);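 further: SH-SY5Y cells given compound then 100 nM thapsigargin to empty ER calcium; series mostly up to about 76 µM; 0% = thapsigargin alone and -100% = DMSO vehicle control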
How it was run: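 Counterscreen line: SH-SY5Y-GLuc-NoTag. Seed, 5 h; compound, 19 h; thapsigargin 100 nM, 4 h; 37C/5% CO2. Readout: secreted GLuc luminescence, coelenterazine 0.07x final, no lysis.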

[8] = Cell Viability qHTS for small molecule stabilizers of the endoplasmic reticulum resident proteome (AID 1508629); conditions: cell viability counter-screen, 100 nM thapsigargin for final 4 h

Nc1nc2ccc(OC(F)(F)F)cc2s1
inactive: outcome [1] | Potency [2] | outcome [3] | Potency [4] | outcome [5] | Potency [6]

CCC(C)N(C)C(=O)c1cc2ccccc2c(-c2ccccc2Cl)n1 (stereo not drawn)
inactive: outcome [1] | Potency [2] | outcome [3] | Potency [4] | outcome [5]

Cc1[nH]c(=O)c(C#N)cc1-c1ccc2nccn2c1
inactive: outcome [1] | Potency [2] | outcome [3] | Potency [4] | outcome [5] | Potency [7] | max response [8] 9.8% | Potency [6]

CC(C)NCC(O)COc1ccc(COCCOC(C)C)cc1 (stereo not drawn)
inactive: outcome [1] | Potency [2] | outcome [3] | Potency [4] | outcome [5] | Potency [6]

CCn1cc(C(=O)O)c(=O)c2cc(F)c(N3CCNC(C)C3)c(F)c21 (stereo not drawn)
inactive: outcome [1] | Potency [2] | outcome [3] | Potency [4] | outcome [5]

O=c1[nH]cnc2[nH]ncc12
inactive: outcome [1] | Potency [2] | outcome [3] | Potency [4] | outcome [5] | Potency [6]

CCCC(CCC)C(=O)O
inactive: outcome [1] | Potency [2] | outcome [3] | Potency [4] | outcome [5]

Cc1ccccc1C(OCCN(C)C)c1ccccc1 (stereo not drawn)
inactive: outcome [1] | Potency [2] | outcome [3] | Potency [4] | outcome [5] | Potency [7] | Potency [6]

NC(=O)c1cnccn1
inactive: outcome [1] | Potency [2] | outcome [3] | Potency [4]

C1COC(NC(C2CC2)C2CC2)=N1
inactive: outcome [1] | Potency [2] | outcome [3] | Potency [4] | outcome [5] | Potency [6]

O=C1CCc2cc(OCCCCc3nnnn3C3CCCCC3)ccc2N1
inactive: outcome [1] | Potency [2] | outcome [3] | Potency [4] | outcome [5]

O=C(Nc1nc2ccccc2n1CCN1CCOCC1)c1cccc([N+](=O)[O-])c1
inactive: outcome [1] | Potency [2] | outcome [3] | Potency [4] | outcome [5]

Source: PubChem BioAssay (NCATS)
